# Results published in PMC7862700, “An all-to-all approach to the identification of sequence-specific readers for epigenetic DNA modifications on cytosine”.
# Key:
# Experiment in all cases: DAPPL (digital affinity profiling via proximity ligation, sequencing); 10 mM Tris-HCl pH 7.5, 50 mM NaCl, 1 mM DTT, 4% glycerol, room temperature, 30 min; GST-TFs on glutathione beads, 16-mer random dsDNA library, 0.1% formaldehyde crosslink after washing; high values mean tight binding
# [1] = target: T1, FLI1 (Homo sapiens, UniProt Q01543 1-452); conditions: protein: recombinant; tags: N-terminal GST; dsDNA, one strand shown
# T1 sequence: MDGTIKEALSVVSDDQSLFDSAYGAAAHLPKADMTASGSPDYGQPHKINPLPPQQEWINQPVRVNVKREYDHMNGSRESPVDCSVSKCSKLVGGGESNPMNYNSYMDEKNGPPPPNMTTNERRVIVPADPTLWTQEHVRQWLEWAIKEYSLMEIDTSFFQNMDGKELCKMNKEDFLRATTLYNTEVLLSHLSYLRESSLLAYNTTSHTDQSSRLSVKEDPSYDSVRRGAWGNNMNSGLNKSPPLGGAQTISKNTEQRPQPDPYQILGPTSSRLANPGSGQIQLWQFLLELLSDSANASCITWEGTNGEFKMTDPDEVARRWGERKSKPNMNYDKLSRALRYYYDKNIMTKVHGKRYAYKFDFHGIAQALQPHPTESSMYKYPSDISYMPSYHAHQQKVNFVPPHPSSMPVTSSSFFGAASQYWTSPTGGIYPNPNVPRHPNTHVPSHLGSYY
# Procedure, shortened: (§1)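 Human transcription factors carrying a GST fusion were produced in yeast, bound to glutathione beads, tagged with DNA barcodes and pooled together with a tag-only sample. Each pool was held with 200 nmole of a random double-stranded 16-mer DNA library in Tris/NaCl/DTT/glycerol buffer for 30 min at room temperature, then washed, crosslinked in 0.1% formaldehyde, proximity-ligated with BsaI/T4 ligase (1 h, 37 °C), PCR-amplified and sequenced on an Illumina NextSeq500. Binding signal is the read frequency of each hexamer for a given factor divided by its frequency in the tag-only sample.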
# [2] = target: T2, ELK1 (Homo sapiens, UniProt P19419 1-428); conditions: protein: recombinant; tags: N-terminal GST; dsDNA, one strand shown
# T2 sequence: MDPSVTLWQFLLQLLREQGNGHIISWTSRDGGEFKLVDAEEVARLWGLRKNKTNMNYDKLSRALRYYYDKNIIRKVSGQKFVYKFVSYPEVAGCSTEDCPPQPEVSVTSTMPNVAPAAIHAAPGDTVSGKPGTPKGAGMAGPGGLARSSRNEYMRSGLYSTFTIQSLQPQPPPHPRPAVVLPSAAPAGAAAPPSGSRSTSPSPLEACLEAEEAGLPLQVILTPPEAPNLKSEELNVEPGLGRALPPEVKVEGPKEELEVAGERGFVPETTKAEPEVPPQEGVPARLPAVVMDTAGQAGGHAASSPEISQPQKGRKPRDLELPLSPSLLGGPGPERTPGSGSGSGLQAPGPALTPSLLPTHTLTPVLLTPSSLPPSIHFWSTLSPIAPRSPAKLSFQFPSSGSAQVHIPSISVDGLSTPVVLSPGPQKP
# Procedure, shortened: as §1
# [3] = target: T3, GABPA (Homo sapiens, UniProt Q06546 1-454); conditions: protein: recombinant; tags: N-terminal GST; dsDNA, one strand shown
# T3 sequence: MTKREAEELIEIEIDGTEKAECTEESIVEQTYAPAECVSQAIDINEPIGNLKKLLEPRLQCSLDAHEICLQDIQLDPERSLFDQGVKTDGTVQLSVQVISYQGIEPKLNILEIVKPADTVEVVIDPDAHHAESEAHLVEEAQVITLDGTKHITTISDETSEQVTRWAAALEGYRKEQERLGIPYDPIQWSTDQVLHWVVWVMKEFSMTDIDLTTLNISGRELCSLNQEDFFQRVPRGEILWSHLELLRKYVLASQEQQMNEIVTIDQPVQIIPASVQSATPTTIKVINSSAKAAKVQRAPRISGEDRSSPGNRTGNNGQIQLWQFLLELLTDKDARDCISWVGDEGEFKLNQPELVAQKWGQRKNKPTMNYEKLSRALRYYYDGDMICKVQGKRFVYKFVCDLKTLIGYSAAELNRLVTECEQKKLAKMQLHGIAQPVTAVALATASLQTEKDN
# Procedure, shortened: as §1
# [4] = target: T4, ERG (Homo sapiens, UniProt P11308 1-479); conditions: protein: recombinant; tags: N-terminal GST; dsDNA, one strand shown
# T4 sequence: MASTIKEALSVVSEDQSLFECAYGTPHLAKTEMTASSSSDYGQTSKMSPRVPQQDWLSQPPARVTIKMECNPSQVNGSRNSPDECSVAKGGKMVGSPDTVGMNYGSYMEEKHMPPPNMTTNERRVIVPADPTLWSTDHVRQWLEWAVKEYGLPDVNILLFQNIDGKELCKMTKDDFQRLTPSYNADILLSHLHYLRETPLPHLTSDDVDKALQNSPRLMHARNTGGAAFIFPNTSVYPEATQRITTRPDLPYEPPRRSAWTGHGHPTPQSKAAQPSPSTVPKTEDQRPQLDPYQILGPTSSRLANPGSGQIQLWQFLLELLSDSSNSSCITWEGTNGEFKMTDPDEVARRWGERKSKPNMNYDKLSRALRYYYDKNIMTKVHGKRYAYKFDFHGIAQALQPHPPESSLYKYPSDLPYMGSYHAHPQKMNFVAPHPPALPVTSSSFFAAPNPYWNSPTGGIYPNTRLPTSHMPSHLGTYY
# Procedure, shortened: as §1
# [5] = target: ELF1 (Homo sapiens, UniProt P32519 1-619); conditions: protein: recombinant; tags: N-terminal GST; dsDNA, one strand shown
# Procedure, shortened: as §1
# [6] = target: T5, EHF (Homo sapiens, UniProt Q9NZC4 1-300); conditions: protein: recombinant; tags: N-terminal GST; dsDNA, one strand shown
# T5 sequence: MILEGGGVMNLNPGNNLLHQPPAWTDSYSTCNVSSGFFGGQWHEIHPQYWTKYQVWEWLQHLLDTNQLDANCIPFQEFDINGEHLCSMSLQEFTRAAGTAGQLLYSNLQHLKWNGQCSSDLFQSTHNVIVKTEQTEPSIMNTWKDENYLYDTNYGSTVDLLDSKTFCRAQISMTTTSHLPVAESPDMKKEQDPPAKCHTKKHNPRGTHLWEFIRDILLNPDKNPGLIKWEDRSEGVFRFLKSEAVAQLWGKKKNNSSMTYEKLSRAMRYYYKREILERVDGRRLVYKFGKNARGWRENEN
# Procedure, shortened: as §1
# [7] = target: SPI1 (Homo sapiens, UniProt P17947 1-270); conditions: protein: recombinant; tags: N-terminal GST; dsDNA, one strand shown
# Procedure, shortened: as §1
# [8] = target: SPIB (Homo sapiens, UniProt Q01892 1-262); conditions: protein: recombinant; tags: N-terminal GST; dsDNA, one strand shown
# Procedure, shortened: as §1
# [9] = target: T6, ELK3 (Homo sapiens, UniProt P41970 1-407); conditions: protein: recombinant; tags: N-terminal GST; dsDNA, one strand shown
# T6 sequence: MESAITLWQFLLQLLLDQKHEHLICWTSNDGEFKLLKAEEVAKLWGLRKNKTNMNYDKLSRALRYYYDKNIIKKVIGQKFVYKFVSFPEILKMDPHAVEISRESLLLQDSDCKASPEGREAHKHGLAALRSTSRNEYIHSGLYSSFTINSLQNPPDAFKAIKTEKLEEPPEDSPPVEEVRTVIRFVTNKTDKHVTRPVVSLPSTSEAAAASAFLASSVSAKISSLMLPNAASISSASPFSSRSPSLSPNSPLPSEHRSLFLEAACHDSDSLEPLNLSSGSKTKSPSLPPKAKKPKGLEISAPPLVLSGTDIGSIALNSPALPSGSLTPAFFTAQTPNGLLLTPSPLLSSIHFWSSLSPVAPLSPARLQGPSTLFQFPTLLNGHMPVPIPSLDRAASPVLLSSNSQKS
# Procedure, shortened: as §1
# [10] = target: T7, FEV (Homo sapiens, UniProt Q99581 1-238); conditions: protein: recombinant; tags: N-terminal GST; dsDNA, one strand shown
# T7 sequence: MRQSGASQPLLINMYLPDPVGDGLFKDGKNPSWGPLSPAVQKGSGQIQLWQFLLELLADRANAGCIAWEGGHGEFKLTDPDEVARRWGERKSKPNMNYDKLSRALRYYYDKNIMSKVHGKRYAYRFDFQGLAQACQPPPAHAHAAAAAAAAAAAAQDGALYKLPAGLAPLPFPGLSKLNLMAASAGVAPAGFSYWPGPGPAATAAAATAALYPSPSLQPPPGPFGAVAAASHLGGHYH
# Procedure, shortened: as §1
# [11] = target: ETV5 (Homo sapiens, UniProt P41161 1-510); conditions: protein: recombinant; tags: N-terminal GST; dsDNA, one strand shown
# Procedure, shortened: as §1
# [12] = target: HSF1 (Homo sapiens, UniProt Q00613 1-529); conditions: protein: recombinant; tags: N-terminal GST; chain copies: 3; dsDNA, one strand shown
# Procedure, shortened: as §1
# [13] = target: T8, SPIC (Homo sapiens, UniProt Q8N5J4 1-248); conditions: protein: recombinant; tags: N-terminal GST; dsDNA, one strand shown
# T8 sequence: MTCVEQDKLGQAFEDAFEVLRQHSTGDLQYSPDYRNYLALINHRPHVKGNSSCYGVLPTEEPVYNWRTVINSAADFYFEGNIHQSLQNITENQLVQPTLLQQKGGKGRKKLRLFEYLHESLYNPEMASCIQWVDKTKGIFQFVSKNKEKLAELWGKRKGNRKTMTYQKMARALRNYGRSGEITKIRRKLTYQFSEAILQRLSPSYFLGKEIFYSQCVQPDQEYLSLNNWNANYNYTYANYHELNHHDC
# Procedure, shortened: as §1
# [14] = target: ELF4 (Homo sapiens, UniProt Q99607 1-663); conditions: protein: recombinant; tags: N-terminal GST; dsDNA, one strand shown
# Procedure, shortened: as §1
# [15] = target: T9, ELK4 (Homo sapiens, UniProt P28324-2 1-405); conditions: protein: recombinant; tags: N-terminal GST; dsDNA, one strand shown
# T9 sequence: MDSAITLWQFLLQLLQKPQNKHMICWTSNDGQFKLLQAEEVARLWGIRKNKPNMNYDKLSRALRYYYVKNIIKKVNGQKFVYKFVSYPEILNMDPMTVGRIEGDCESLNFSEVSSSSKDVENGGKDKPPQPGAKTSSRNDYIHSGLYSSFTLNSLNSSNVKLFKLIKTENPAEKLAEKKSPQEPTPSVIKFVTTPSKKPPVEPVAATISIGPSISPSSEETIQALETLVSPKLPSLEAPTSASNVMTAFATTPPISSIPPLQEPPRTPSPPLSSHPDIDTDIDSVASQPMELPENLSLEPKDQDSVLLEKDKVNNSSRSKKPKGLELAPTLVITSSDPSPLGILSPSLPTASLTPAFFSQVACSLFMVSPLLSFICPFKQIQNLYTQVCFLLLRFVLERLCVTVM
# Procedure, shortened: as §1
# [16] = target: T10, ETV2 (Homo sapiens, UniProt O00321 1-342); conditions: protein: recombinant; tags: N-terminal GST; dsDNA, one strand shown
# T10 sequence: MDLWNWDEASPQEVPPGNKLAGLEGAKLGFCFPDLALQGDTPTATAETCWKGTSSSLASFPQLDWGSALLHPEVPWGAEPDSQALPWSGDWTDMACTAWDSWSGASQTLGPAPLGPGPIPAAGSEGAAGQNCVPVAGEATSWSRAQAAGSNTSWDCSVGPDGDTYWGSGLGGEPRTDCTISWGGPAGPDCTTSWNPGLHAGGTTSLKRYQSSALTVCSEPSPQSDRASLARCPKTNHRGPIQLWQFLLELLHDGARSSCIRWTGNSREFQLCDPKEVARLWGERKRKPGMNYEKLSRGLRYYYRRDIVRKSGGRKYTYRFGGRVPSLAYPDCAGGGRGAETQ
# Procedure, shortened: as §1
# [17] = target: T11, ELF3 (Homo sapiens, UniProt P78545 1-371); conditions: protein: recombinant; tags: N-terminal GST; dsDNA, one strand shown
# T11 sequence: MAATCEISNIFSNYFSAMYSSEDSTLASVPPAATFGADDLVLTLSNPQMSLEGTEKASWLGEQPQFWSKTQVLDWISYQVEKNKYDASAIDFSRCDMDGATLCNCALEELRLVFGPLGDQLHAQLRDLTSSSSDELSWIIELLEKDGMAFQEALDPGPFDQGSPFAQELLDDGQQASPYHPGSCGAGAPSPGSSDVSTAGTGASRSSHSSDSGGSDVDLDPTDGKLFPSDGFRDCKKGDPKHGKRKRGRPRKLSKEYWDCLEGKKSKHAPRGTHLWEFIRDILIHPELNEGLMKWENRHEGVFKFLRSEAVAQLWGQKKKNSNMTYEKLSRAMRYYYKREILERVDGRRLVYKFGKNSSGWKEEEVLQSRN
# Procedure, shortened: as §1
# [18] = target: CRX (Homo sapiens, UniProt O43186 1-299); conditions: protein: recombinant; tags: N-terminal GST; dsDNA, one strand shown
# Procedure, shortened: as §1
# [19] = target: ETV1 (Homo sapiens, UniProt P50549 1-477); conditions: protein: recombinant; tags: N-terminal GST; dsDNA, one strand shown
# Procedure, shortened: as §1
# ELF1, sequence (P32519 whole entry): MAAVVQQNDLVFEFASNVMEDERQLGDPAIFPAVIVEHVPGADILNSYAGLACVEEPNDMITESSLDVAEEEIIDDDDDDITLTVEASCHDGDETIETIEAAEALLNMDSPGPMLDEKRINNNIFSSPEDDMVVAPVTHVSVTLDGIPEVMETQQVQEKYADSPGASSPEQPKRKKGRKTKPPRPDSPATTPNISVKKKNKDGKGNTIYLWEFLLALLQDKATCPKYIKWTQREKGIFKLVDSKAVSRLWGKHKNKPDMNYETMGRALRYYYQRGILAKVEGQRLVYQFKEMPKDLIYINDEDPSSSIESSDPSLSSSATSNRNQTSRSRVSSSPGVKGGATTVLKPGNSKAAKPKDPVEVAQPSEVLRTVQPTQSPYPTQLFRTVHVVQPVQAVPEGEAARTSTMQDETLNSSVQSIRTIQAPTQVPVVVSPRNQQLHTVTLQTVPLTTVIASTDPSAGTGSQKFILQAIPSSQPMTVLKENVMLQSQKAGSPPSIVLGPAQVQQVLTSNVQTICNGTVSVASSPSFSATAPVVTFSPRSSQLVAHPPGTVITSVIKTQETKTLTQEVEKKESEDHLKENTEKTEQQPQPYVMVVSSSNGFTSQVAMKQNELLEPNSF
# SPIB, sequence (Q01892 whole entry): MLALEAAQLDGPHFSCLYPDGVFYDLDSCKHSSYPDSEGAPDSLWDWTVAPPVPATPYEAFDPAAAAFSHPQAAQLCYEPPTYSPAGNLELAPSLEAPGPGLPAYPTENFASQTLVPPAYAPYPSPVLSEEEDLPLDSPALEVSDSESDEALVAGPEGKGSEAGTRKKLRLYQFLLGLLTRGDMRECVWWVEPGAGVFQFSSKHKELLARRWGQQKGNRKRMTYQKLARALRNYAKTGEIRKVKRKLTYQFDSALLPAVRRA
# ETV5, sequence (P41161 whole entry): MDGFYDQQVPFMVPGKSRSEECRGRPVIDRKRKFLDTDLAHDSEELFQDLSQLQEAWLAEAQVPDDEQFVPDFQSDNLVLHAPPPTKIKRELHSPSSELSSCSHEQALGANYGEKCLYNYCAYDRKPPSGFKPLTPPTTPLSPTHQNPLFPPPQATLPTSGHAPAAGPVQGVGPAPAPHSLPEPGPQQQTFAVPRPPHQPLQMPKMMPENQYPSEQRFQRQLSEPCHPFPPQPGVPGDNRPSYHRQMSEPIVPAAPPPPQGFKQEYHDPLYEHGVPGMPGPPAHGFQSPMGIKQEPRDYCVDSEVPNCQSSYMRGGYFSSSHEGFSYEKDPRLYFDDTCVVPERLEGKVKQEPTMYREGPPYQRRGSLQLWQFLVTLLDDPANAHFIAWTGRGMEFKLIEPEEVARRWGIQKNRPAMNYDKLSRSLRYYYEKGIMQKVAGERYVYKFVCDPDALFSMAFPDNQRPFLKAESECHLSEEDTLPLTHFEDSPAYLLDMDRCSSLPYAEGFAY
# CRX, sequence (O43186 whole entry): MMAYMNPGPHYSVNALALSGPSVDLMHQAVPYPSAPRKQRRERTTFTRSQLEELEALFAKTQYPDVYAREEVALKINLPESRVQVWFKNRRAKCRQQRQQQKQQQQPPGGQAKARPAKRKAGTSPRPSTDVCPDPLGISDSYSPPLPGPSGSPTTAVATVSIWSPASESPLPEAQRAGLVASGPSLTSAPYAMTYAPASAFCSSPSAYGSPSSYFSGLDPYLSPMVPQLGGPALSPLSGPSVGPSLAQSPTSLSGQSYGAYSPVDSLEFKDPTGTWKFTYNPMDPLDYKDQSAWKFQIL
# ELF4, sequence (Q99607 whole entry): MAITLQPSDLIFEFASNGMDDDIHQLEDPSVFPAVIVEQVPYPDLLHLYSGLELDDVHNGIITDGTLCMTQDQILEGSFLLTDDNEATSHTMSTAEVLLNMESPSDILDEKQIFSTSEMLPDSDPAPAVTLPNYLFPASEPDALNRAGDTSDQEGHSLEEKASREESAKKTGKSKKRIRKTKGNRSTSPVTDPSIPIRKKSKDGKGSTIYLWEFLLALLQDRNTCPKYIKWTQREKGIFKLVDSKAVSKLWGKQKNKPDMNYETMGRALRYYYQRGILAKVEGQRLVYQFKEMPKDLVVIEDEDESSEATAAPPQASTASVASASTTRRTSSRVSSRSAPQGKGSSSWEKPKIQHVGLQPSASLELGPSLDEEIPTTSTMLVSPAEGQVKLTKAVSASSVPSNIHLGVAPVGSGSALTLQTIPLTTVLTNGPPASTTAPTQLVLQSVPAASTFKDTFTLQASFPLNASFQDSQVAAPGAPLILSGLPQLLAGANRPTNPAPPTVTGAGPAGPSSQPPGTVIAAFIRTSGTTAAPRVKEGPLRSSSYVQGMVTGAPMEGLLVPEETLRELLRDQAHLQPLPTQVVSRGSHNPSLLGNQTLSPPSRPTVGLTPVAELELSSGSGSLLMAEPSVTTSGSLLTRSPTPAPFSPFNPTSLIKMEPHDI
# ETV1, sequence (P50549 whole entry): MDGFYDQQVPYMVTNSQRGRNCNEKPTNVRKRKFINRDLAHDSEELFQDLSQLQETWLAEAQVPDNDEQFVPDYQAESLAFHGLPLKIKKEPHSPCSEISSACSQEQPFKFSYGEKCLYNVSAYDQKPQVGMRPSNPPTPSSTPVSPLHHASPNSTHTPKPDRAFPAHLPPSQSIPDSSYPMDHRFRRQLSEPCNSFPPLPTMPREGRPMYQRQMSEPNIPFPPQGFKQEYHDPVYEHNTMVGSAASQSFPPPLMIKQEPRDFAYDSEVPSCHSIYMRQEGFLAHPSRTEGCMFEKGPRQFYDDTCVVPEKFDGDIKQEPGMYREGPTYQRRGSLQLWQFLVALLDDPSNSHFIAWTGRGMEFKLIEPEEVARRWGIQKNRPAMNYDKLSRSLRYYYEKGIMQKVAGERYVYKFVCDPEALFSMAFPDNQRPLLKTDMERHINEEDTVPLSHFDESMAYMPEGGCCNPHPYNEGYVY
# HSF1, sequence (Q00613 whole entry): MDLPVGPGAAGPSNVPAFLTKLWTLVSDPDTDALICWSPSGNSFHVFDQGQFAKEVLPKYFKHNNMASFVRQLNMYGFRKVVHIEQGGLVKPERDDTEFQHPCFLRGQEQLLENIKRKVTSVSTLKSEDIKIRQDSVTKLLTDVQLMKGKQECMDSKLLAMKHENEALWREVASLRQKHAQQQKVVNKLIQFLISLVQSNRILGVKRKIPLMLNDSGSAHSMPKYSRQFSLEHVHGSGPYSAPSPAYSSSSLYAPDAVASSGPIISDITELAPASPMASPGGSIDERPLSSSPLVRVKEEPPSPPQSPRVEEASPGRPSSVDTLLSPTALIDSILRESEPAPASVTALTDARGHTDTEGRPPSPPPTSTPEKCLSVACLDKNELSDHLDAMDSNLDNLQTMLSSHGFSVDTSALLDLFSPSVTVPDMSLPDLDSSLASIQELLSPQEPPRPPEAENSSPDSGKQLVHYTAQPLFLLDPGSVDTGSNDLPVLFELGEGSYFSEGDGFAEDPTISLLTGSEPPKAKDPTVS
sequence,measurement,setting,value
CATTAT,binding signal,[1],"1.19 fold enrichment (6-mer frequency, TF over GST control)"
same,binding signal,[2],"1.13 fold enrichment (6-mer frequency, TF over GST control)"
same,binding signal,[3],"1.06 fold enrichment (6-mer frequency, TF over GST control)"
same,binding signal,[4],"1.15 fold enrichment (6-mer frequency, TF over GST control)"
same,binding signal,[5],"1.16 fold enrichment (6-mer frequency, TF over GST control)"
same,binding signal,[6],"1.18 fold enrichment (6-mer frequency, TF over GST control)"
same,binding signal,[7],"1.11 fold enrichment (6-mer frequency, TF over GST control)"
same,binding signal,[8],"1.18 fold enrichment (6-mer frequency, TF over GST control)"
same,binding signal,[9],"1.13 fold enrichment (6-mer frequency, TF over GST control)"
same,binding signal,[10],"1.18 fold enrichment (6-mer frequency, TF over GST control)"
same,binding signal,[11],"1.09 fold enrichment (6-mer frequency, TF over GST control)"
same,binding signal,[12],"1.26 fold enrichment (6-mer frequency, TF over GST control)"
same,binding signal,[13],"1.25 fold enrichment (6-mer frequency, TF over GST control)"
same,binding signal,[14],"1.21 fold enrichment (6-mer frequency, TF over GST control)"
same,binding signal,[15],"1.28 fold enrichment (6-mer frequency, TF over GST control)"
same,binding signal,[16],"1.05 fold enrichment (6-mer frequency, TF over GST control)"
same,binding signal,[17],"1.33 fold enrichment (6-mer frequency, TF over GST control)"
same,binding signal,[18],"1.65 fold enrichment (6-mer frequency, TF over GST control)"
same,binding signal,[19],"1.32 fold enrichment (6-mer frequency, TF over GST control)"
